Test results reported in PubChem BioAssay.
Calls of active or inactive are those of the source.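 The calls were made as follows, unless noted: active = NADPH fluorescence slope more negative than the mean of all samples by about 3 SD, 99.7% confidence; inactive = the rest.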

Key:
[1] = inhibitors of TNFa-induced NFkB p65 translocation, primary screen, imaging, HUVEC, MLSMR starter and 10KST1 sets (AID 438;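 active = inhibition above 20% together with a positive visual image hit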;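 also: compound added about 3h40 before a 20 min TNFalpha stimulation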;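 as to inhibition: signal is the nuclear over cytoplasmic p65 intensity ratio per well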); conditions: HUVEC TNFa-induced p65 nuclear translocation; cell count: measured here: nuclei count (cytotoxicity indicator), at 2.08 µM; inhibition: at 2 µM, stronger effect = higher value, 0% TNFa-plus-vehicle, 100% no-TNFa wells
[2] = inhibitors of mutant huntingtin aggregation, primary screen, imaging, exon1htt(103Q)mCFP cells, high-content imaging (AID 483;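 active = visual image review flags a hit and inhibition of aggregation exceeds 20%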;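 also: compound exposure lasted 3 days before fixation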;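 as to nuclei count: percent of the per-plate median nuclei count of sample wells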); conditions: exon1htt(103Q)mCFP cell line, aggregate imaging, at 2 µM; inhibition of aggregation: stronger effect = higher value; nuclei count: measured here: cell count, toxicity
[3] = inhibitors of E-selectin induction by TNFa, primary screen, imaging, HUVEC, immunofluorescence, MLSMR starter and 10KST1 sets (AID 487;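 active = visually confirmed hit in the image check and inhibition above 20%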;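 as to inhibition: signal is fraction of cell area covered by stained E-selectin grains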;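 as to nuclei count: 100% = median nuclei count of all wells on the same plate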); conditions: HUVEC TNFalpha-induced E-selectin immunofluorescence imaging, at 2 µM; inhibition: stronger effect = higher value; nuclei count: measured here: cell number, toxicity
[4] = molecular target: Voltage-gated potassium channel subunit beta-2 (Rattus norvegicus) (UniProt P62483); assay: KvBeta enzyme negative modulators, primary screen, biochemical, NADPH fluorescence (AID 622;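 active = fluorescence slope higher than the sample average by over 3 SD, cut at about -0.22 in these data, passing the limit was not always enough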;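 also: slope of raw intensity against log time taken from 70 to 1610 s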); conditions: recombinant KvBeta, 4-cyanobenzaldehyde reduction, at 10 µM, stronger effect = higher value
Sequence of Voltage-gated potassium channel subunit beta-2 (Rattus norvegicus) (P62483 whole entry, looked up): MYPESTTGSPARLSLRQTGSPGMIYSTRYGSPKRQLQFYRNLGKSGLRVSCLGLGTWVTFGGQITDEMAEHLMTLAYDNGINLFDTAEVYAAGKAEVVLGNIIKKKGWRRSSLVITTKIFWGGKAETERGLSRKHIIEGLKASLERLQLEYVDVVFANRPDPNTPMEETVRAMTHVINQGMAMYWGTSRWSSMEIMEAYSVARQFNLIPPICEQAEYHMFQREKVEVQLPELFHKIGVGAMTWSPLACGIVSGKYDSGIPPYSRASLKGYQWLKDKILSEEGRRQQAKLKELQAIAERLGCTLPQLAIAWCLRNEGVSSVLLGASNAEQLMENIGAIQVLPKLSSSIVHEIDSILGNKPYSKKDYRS

[5] = molecular target: Voltage-gated potassium channel subunit beta-2 (Rattus norvegicus) (UniProt P62483); assay: KvBeta positive modulators, primary screen, biochemical, NADPH fluorescence (AID 623); conditions: Recombinant KvBeta, NADPH fluorescence decrease slope, 10 min; at 10 µM; stronger effect = lower value;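 also: fluorescence intensity change per second fitted from 20 to 320 s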
[6] = molecular target: Alpha-2C adrenergic receptor (Homo sapiens) (UniProt P18825); assay: modulators of alpha2C/GIRK thallium flux, primary screen, cell-based, HEK293 alpha2C/GIRK1/2 (AID 624;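 active = fluorescence slope after compound addition differing from the mean of all screened samples at 99.7% confidence, in either direction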;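 also: slope of fluorescence ratio to pre-addition baseline per second over 15 to 24 s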); conditions: thallium flux BTC fluorescence, at 10 µM, actives lie on both sides
Sequence of Alpha-2C adrenergic receptor (Homo sapiens) (P18825 whole entry, looked up): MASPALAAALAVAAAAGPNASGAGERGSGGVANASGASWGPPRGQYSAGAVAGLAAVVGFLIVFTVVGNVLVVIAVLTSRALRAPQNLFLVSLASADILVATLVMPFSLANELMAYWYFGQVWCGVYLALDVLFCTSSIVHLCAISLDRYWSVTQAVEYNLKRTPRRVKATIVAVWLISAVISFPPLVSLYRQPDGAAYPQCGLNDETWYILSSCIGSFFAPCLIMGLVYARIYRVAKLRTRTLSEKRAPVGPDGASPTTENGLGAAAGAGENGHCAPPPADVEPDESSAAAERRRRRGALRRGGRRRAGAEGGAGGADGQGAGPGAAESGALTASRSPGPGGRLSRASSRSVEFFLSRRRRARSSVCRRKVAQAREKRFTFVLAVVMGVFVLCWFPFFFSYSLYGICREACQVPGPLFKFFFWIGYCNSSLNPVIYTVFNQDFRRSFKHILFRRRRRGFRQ

[7] = inhibitors of Sendai virus-induced IRF3 signaling, primary screen, TLR/RLR signaling modifier project, cell-based, Sendai virus stimulus, luciferase, 10K MLSCN set (AID 602276;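 active = inhibition at or above 50% at 10 µM; inactive = inhibition below 50%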;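 also: firefly luciferase from ISG56 promoter only with Renilla not read in this screen; 0% = Sendai virus plus DMSO and 100% = medium plus DMSO without virus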); conditions: HEK293 RL24 IRF3 luciferase reporter, at 10 µM, stronger effect = higher value
[8] = inhibitors of poly I:C-induced TLR3 signaling, primary screen, cell-based, poly I:C stimulus, luciferase, 10K MLSCN set (AID 602277;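 active = inhibition of the reporter signal at or above 50%; inactive = inhibition below 50%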); conditions: HEK293-TLR3 RL24 IRF3 luciferase reporter, at 10 µM, stronger effect = higher value

Compound	cell count [1]	inhibition [1]	inhibition of aggregation [2]	nuclei count [2] [%]	inhibition [3]	nuclei count [3] [%]	fluorescence slope [4]	NADPH fluorescence slope [5]	slope [6]	inhibition [7]	inhibition [8]
FC(F)Oc1ccc(-c2csc(Cc3nnc4n3CCCCC4)n2)cc1	578	-3.5% (inactive)	-9% (inactive)	113	84.7% (active)	83.2	-0.535 (inactive)	7.5e-06 (inactive)	0.00442 (inactive)	-0.365% (inactive)	-11.8% (inactive)
CCOC(=O)CSc1nnc([C@H](C)NC(=O)OC(C)(C)C)o1	552	12% (inactive)	-32.6% (inactive)	83.6	-35% (inactive)	118	-0.471 (inactive)	-3.4e-05 (inactive)	0.00421 (inactive)	3.34% (inactive)	14.1% (inactive)
Cc1cc(C(=O)CN2C(=O)c3ccccc3C2=O)c(C)n1Cc1cccs1	522	-14.8% (inactive)	-1% (inactive)	112	-3.3% (inactive)	161	-0.517 (inactive)	-0.000116 (inactive)	0.00475 (inactive)	14.6% (inactive)	52.1% (active)
O=c1cnnc(NCc2ccccc2)[nH]1	696	-11.2% (inactive)	9.3% (inactive)	99.5	-32.9% (inactive)	105	-0.418 (inactive)	-2.6e-05 (inactive)	0.00324 (inactive)	1.13% (inactive)	8.35% (inactive)
CC1=C(C(=O)Nc2cccnc2)C(c2ccc(C(C)C)cc2)n2ncnc2N1 (stereo not drawn)	712	-12.8% (inactive)	-16.2% (inactive)	118	-56% (inactive)	120	-0.4 (inactive)	5.8e-05 (inactive)	0.00428 (inactive)	1.35% (inactive)	20% (inactive)
CCOC(=O)CCc1c(C)nc2cc(-c3ccc(F)cc3)[nH]n2c1=O	249	-7.1% (inactive)	3% (inactive)	85	-8.7% (inactive)	107	-0.457 (inactive)	-3.9e-05 (inactive)	0.00335 (inactive)	-3.01% (inactive)	22.2% (inactive)
Cc1ccc(C)c(N2CCN(C(=O)CCCn3c(=S)[nH]c4cc5c(cc4c3=O)OCO5)CC2)c1	494	2.5% (inactive)	-3.8% (inactive)	109	-37.7% (inactive)	114	-0.433 (inactive)	1.2e-05 (inactive)	0.00641 (inactive)	0.122% (inactive)	17.7% (inactive)
COc1ccc(NC(=O)CSc2nc3c(c(=O)n2-c2ccc(F)cc2)SCC3)cc1	596	-5.8% (inactive)	20% (inactive)	53.8	-11.9% (inactive)	91.5	-0.541 (inactive)	-1.7e-05 (inactive)	0.00814 (inactive)	17.1% (inactive)	26.3% (inactive)
O=C(CSc1nnc(Cn2c(=O)sc3ccccc32)n1-c1ccccc1)NCC1CCCO1 (stereo not drawn)	525	-6.2% (inactive)	1.1% (inactive)	106	-19.9% (inactive)	116	-0.583 (inactive)	-2.3e-05 (inactive)	0.00648 (inactive)	12% (inactive)	37.7% (inactive)
Cc1ccc2[nH]c(=O)c(CN(CCCN3CCOCC3)C(=O)Nc3cccc(Cl)c3)cc2c1	724	21.3% (inactive)	-15.9% (inactive)	89	8% (inactive)	131	-0.597 (inactive)	-5.2e-05 (inactive)	0.00418 (inactive)	13.4% (inactive)	4.8% (inactive)
O=C(Nc1ccc2snnc2c1)N1CCSCC1	407	-3% (inactive)	1.8% (inactive)	97.6	12.4% (inactive)	106	-0.371 (inactive)	-1.5e-05 (inactive)	0.00608 (inactive)	-5.1% (inactive)	3.28% (inactive)
C=CCn1c(SCC(=O)c2cc(C)n(C(C)COC)c2C)nc2sc(C)c(C)c2c1=O (stereo not drawn)	357	3% (inactive)	-8.9% (inactive)	99.9	-1.2% (inactive)	100	-0.459 (inactive)	1e-05 (inactive)	0.00515 (inactive)	7.26% (inactive)	22.9% (inactive)
CC(=O)N1CCc2cc(Br)cc(S(=O)(=O)NCCCN3CCCC(C)C3)c21 (stereo not drawn)	379	0.3% (inactive)	-1.8% (inactive)	104	-170% (inactive)	96	-0.47 (inactive)	1.8e-05 (inactive)	0.00613 (inactive)	-7.41% (inactive)	12.2% (inactive)
Cc1nnc(NCCc2ccccc2)n(N)c1=O	806	-5.5% (inactive)	-21.2% (inactive)	106	-35% (inactive)	121	-0.514 (inactive)	4.9e-06 (inactive)	0.00506 (inactive)	2.54% (inactive)	5.29% (inactive)
OCCNc1nc2ccc(Cl)cc2[nH]1	433	2.6% (inactive)	19.6% (inactive)	106	-19% (inactive)	110	-0.365 (inactive)	1.9e-05 (inactive)	0.00613 (inactive)	-12.8% (inactive)	-7.02% (inactive)
CN1CCN(C(=O)C2CCN(S(=O)(=O)c3ccc4c(c3)oc(=O)n4C)CC2)CC1	554	-4.7% (inactive)	8.3% (inactive)	100	-22% (inactive)	116	-0.59 (inactive)	-2.4e-05 (inactive)	0.00694 (inactive)	8.49% (inactive)	23.9% (inactive)
O=C(O)CC1NC(=O)N(c2ccccc2)C1=O (stereo not drawn)	540	-4.6% (inactive)	5.1% (inactive)	95.5	-106% (inactive)	114	-0.599 (inactive)	1.8e-06 (inactive)	0.00411 (inactive)	16.4% (inactive)	21.9% (inactive)
CC1CN(CC(O)COc2ccccc2C(C)(C)C)CC(C)O1 (stereo not drawn)	609	-29.6% (inactive)	-10.6% (inactive)	108	-32.5% (inactive)	101	-0.509 (inactive)	1.1e-05 (inactive)	0.00559 (inactive)	10.2% (inactive)	23.2% (inactive)
CCSC1=C(C#N)C(c2ccccc2OC)CC(=O)N1 (stereo not drawn)	631	-1.9% (inactive)	-4.5% (inactive)	86.7	-16.2% (inactive)	106	-0.436 (inactive)	1.7e-05 (inactive)	0.00579 (inactive)	-0.399% (inactive)	17.9% (inactive)
COc1ccc(N(C(=O)c2ccco2)C(C(=O)NC2CCCC2)c2ccc(N(C)C)cc2)cc1OC (stereo not drawn)	596	-18.8% (inactive)	-35.5% (inactive)	116	-96.5% (inactive)	109	-0.48 (inactive)	3.2e-05 (inactive)	0.00496 (inactive)	3.23% (inactive)	27.3% (inactive)
O=C1CC(c2cccc(Cl)c2)Cc2nc(N3CCN(c4ccccc4)CC3)ncc21 (stereo not drawn)	715	-1.6% (inactive)	-8.3% (inactive)	111	-57.1% (inactive)	140	-0.442 (inactive)	2.5e-05 (inactive)	0.00428 (inactive)	-7.91% (inactive)	-2.99% (inactive)
C/C=C/COC(=O)c1[nH]c2c(c1C)C(=O)CC(c1ccco1)C2 (stereo not drawn)	582	13.8% (inactive)	4.4% (inactive)	3.3	-141% (inactive)	97	-0.496 (inactive)	-1.1e-06 (inactive)	0.00708 (inactive)	25.7% (inactive)	82.7% (active)
CC1(C)CC(=O)C(CC2=C(O)CC(C)(C)CC2=O)=C(O)C1	628	-6.7% (inactive)	15.8% (inactive)	90.9	-24.2% (inactive)	112	-0.386 (inactive)	-1.3e-05 (inactive)	0.00397 (inactive)	7.41% (inactive)	23.2% (inactive)
O=C(CN(CCc1ccccc1)C(=O)CN1C(=O)COc2ccccc21)NCc1ccco1	571	-2.3% (inactive)	-4.1% (inactive)	55.5	-12.8% (inactive)	97.6	-0.468 (inactive)	-3.2e-06 (inactive)	0.00696 (inactive)	16.4% (inactive)	23.2% (inactive)
Cc1nn(-c2ccc(F)cc2)c2sc(C(=O)N3CCCCCC3)cc12	465	2% (inactive)	1.2% (inactive)	83.1	-38.9% (inactive)	113	-0.199 (inactive)	-3.1e-05 (inactive)	0.00645 (inactive)	-4.92% (inactive)	-14.2% (inactive)
CCOC(=O)N1CCC(NC(=O)c2ccc(CS(=O)(=O)c3c(Cl)cccc3Cl)o2)CC1	608	-3.7% (inactive)	10.7% (inactive)	94.3	-44.1% (inactive)	104	-0.611 (inactive)	2.7e-05 (inactive)	0.00587 (inactive)	16.5% (inactive)	0.288% (inactive)
Cc1ccc(C)c(S(=O)(=O)NCc2cccnc2)c1	597	-0.6% (inactive)	-6.9% (inactive)	114	-89.8% (inactive)	119	-0.467 (inactive)	-5.5e-05 (inactive)	0.00658 (inactive)	141% (active)	100% (active)
Cc1cc(NC(=O)CCC(=O)N(CC(=O)NC2CCCC2)Cc2ccc(F)cc2)no1	402	0.8% (inactive)	-35.1% (inactive)	103	-48.3% (inactive)	122	-0.421 (inactive)	-3.6e-05 (inactive)	0.00498 (inactive)	14.9% (inactive)	13.1% (inactive)
